# Test results: the OligoGym collection
# Target: AHCY
# Test: pooled miR-30 sensor sort-seq; sequence = guide strand
# Details: shRNA
# Also: reference of the scale not given here.
row,Sequence,sensor-assay potency score (higher = more potent)
1,TCATCTTGTAGAGGTTGTGGAC,-0.726
2,TTAACAGTCTATTCTAACCCCT,-0.371
3,TAGAGGTTGTCAAACTTGCTCT,-0.554
4,ACACACAATGGCATCATCCTTC,-0.521
5,TAACAGTCTATTCTAACCCCTG,-0.522
6,ATCTCGGTGATGATGACGCGGG,-1.23
7,ATGATGTCAATACAGCCTGTGG,-1.59
8,TTGATGTTCACCTTCTCCACGG,0.235
9,TTACTCATCACGAAGCTGGGGT,0.777
10,TTCATCTGCTCAAAGTGCCGGC,-0.375
11,TTGGTGTGGATGAGGTTGGTGA,-1.01
12,TAGCTTGGTCAACTTCACATTC,-1.21
13,TATAAGTCCACAGACCAGGTGA,0.25
14,TCGGCCAGCAGGATGATGCGGC,-0.886
15,TTGTCAAACTTGCTCTTGGTGA,-0.625
16,AAACTTGCTCTTGGTGACGGAG,-1.03
17,TTCAGCCACTGCCTCATCCAGC,-0.886
18,TCTTTTAACATTATAGGCCAAA,-1.21
19,TTAGCTTGGTCAACTTCACATT,-0.84
20,TTGATGGGGTCAATCTCGGTGA,-1.04
21,TCGATCTGCGCCATCACCTGGT,-0.451

# Target: AHDC1
# Test: as above
# Details: shRNA
row,Sequence,sensor-assay potency score (higher = more potent)
1,TTCTTCATCTTCAGCAGCGGGG,-0.945
2,TTTGTATGTGGTCTTGTTCCGC,0.223
3,ATGCTTGCCATCAAGCTCGGGA,-0.78
4,TTGGGTACCATGTAGCCACCGG,-0.207
5,TCTGGTTCCAGTTGTAGCCGGG,0.572
6,TTGCTGTTAGCGCAGTCCTGGC,-1.57
7,TTGTATGTGGTCTTGTTCCGCC,-0.176
8,TTGAACTGGGTGCTGTCGGAGG,-0.689
9,TAGCTTGCTGCTCGTCCTGGTG,-0.838
10,AACTCTGGGACTGAGACCGGGC,-0.558
11,TTGCGGGTAGAGACCACTGGGG,-0.627
12,TTTGCGGGTAGAGACCACTGGG,-0.394

# Target: AIG1
# Test: as above
# Details: shRNA
row,Sequence,sensor-assay potency score (higher = more potent)
1,TTATCAGTAATGACTTTGGGAA,-0.914
2,TTAAGATGGTTGTAGACCCAAA,-0.997
3,TAAATGATCCAGAACACTGCTA,0.31
4,TAGAGCAGTAAGACAGCAGGAT,0.285
5,TAATATAAAGGGCAGAACCGTC,-1.19
6,AATTCTTTAACACACAGTGAGG,-1.45
7,TTCGGGTATATCATCTCTCTGT,-0.249
